# Inconclusive results are not listed. The source made the active and inactive calls. Rule for the calls: active = hit-call score of the fitted dose curve at least 0.9, where 1 is the maximum; inconclusive = response in the unintended direction; inactive = score below 0.9.
# Experiments:
# [1] = read-out: ABC Transporter (ABCB1), ABCB1 (gene 5243); assay: CLD_ABCB1_48hr: CellzDirect (CLD) Gene Expression Assay for ABC Transporter (ABCB1) at 48 hours (AID 2283695);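 for AC50: potency for induction meaning increase of mRNA over DMSO vehicle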
# Method in brief: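 Primary human hepatocytes from two donor preparations dosed daily on two consecutive days with 0.2% DMSO vehicle. Harvest at 48 h. ABCB1 mRNA quantified by qNPA with chemiluminescence and fitted for gain of signal versus DMSO.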
# [2] = read-out: Cytochrome P450 3A4 (Homo sapiens) (UniProt P08684); assay: CLD_CYP3A4_48hr: CellzDirect (CLD) Gene Expression Assay for xenobiotic metabolism (CYP3A4) at 48 hours (AID 2283698)
# Method in brief: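 Primary human hepatocytes from two donor preparations dosed daily for two days with multiple chemical concentrations, 0.2% DMSO vehicle. CYP3A4 mRNA at 48 h by quantitative nuclease protection assay, chemiluminescence, positive fit versus DMSO; cytotoxicity flagged morphologically.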
# [3] = read-out: Cytochrome P450 2C19 (Homo sapiens) (UniProt P33261); assay: CLD_CYP2C19_48hr: CellzDirect (CLD) Gene Expression Assay for xenobiotic metabolism (CYP2C19) at 48 hours (AID 2283700);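 note: fitted upward so actives raise CYP2C19 mRNA above the 0.2% DMSO vehicle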
# Method in brief: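 Primary human hepatocytes (two donor preparations) dosed daily for two days, harvested at 48 h; CYP2C19 mRNA induction measured by qNPA chemiluminescence. Gain-of-signal fitted relative to 0.2% DMSO vehicle as baseline.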
# [4] = CLD_ACTIN_48hr: CellzDirect (CLD) Gene Expression Assay for Baseline Control (Actin) at 48 hours (AID 2283702)
# Method in brief: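 Primary human hepatocytes (two donor preparations) dosed daily for two days with ToxCast chemicals at multiple concentrations versus 0.2% DMSO vehicle; harvested at 48 h. Actin mRNA measured as a background control by quantitative nuclease protection assay with chemiluminescence.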
# [5] = read-out: Broad substrate specificity ATP-binding cassette transporter ABCG2 (Homo sapiens) (UniProt Q9UNQ0); assay: CLD_ABCG2_48hr: CellzDirect (CLD) Gene Expression Assay for ABC Transporter (ABCG2) at 48 hours (AID 2283704);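 for AC50: potency for induction of ABCG2 mRNA above the DMSO baseline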
# Method in brief: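 Primary human hepatocytes from two donors, dosed daily for 2 days, 0.2% DMSO vehicle, several concentrations. ABCG2 mRNA at 48 h by qNPA chemiluminescence, gain fitted versus DMSO; cytotoxicity flagged by morphology.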
# [6] = read-out: Glyceraldehyde-3-phosphate dehydrogenase (Homo sapiens) (UniProt P04406); assay: CLD_GAPDH_48hr: CellzDirect (CLD) Gene Expression Assay for Baseline Control (Glyceraldehyde 3-phosphate dehydrogenase) at 48 hours (AID 2283706);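 note: active means higher GAPDH mRNA than DMSO vehicle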
# Method in brief: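 Primary human hepatocytes dosed daily for two days with fresh chemical at multiple concentrations, 0.2% DMSO vehicle; GAPDH mRNA measured at 48 h by quantitative nuclease protection assay with chemiluminescence, fitted upward relative to DMSO as background control.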
# [7] = read-out: xenobiotic metabolism (CYP1A2), CYP1A2 (gene 1544); assay: CLD_CYP1A2_48hr: CellzDirect (CLD) Gene Expression Assay for xenobiotic metabolism (CYP1A2) at 48 hours (AID 2283703)
# Method in brief: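 Primary human hepatocytes from two donor preparations were dosed daily for two days at multiple concentrations in 0.2% DMSO vehicle. CYP1A2 mRNA was measured at 48 hours by chemiluminescent quantitative nuclease protection assay, with gain of signal fitted versus DMSO and cytotoxicity annotated from morphology.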
# [8] = read-out: Cytochrome P450 2B6 (Homo sapiens) (UniProt P20813); assay: CLD_CYP2B6_48hr: CellzDirect (CLD) Gene Expression Assay for xenobiotic metabolism (CYP2B6) at 48 hours (AID 2283699);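 note: actives raise transcript level above DMSO so potency reflects induction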
# Method in brief: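 Primary human hepatocytes dosed daily for two days over multiple concentrations, 0.2% DMSO vehicle; CYP2B6 mRNA quantified at 48 h by qNPA chemiluminescence. Induction fitted as gain of signal versus DMSO; cytotoxicity annotated by morphology.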
# [9] = read-out: glucuronosyltransferase (UGT1A1), UGT1A1 (gene 54658); assay: CLD_UGT1A1_24hr: CellzDirect (CLD) Gene Expression Assay for glucuronosyltransferase (UGT1A1) at 24 hours (AID 2283696)
# Method in brief: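 Primary human hepatocytes from two donor preparations were dosed (0.2% DMSO vehicle) and harvested at 24 h; UGT1A1 mRNA induction was quantified by chemiluminescent qNPA, fitted as gain relative to DMSO.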
# Cytochrome P450 2C19 (Homo sapiens), sequence (P33261 whole entry, looked up): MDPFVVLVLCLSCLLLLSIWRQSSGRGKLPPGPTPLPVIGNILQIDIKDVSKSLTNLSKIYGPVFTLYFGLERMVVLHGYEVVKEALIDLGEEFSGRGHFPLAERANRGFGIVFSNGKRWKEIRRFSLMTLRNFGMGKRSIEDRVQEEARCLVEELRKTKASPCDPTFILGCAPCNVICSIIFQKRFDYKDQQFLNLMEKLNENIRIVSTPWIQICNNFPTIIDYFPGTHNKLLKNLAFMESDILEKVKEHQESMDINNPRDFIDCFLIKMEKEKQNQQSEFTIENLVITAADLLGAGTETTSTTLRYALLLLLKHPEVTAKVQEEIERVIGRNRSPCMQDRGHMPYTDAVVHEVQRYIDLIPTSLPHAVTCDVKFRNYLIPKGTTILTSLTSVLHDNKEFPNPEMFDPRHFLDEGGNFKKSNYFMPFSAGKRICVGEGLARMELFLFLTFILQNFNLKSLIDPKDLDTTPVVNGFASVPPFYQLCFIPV
# Cytochrome P450 3A4 (Homo sapiens), sequence (P08684 whole entry, looked up): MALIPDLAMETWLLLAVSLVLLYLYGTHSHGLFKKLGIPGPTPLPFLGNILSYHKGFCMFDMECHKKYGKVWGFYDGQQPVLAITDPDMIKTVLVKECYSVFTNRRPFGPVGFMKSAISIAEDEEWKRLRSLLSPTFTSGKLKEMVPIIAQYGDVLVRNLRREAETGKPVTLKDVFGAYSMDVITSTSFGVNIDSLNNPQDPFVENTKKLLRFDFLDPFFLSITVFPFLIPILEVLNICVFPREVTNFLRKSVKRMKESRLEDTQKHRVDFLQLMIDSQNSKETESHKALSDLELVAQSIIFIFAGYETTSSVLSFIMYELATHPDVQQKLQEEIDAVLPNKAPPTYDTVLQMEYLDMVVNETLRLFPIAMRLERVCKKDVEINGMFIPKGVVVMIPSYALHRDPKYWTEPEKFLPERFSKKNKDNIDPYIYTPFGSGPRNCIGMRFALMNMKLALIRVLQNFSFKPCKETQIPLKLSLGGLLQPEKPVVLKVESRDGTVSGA
# Broad substrate specificity ATP-binding cassette transporter ABCG2 (Homo sapiens), sequence (Q9UNQ0 whole entry, looked up): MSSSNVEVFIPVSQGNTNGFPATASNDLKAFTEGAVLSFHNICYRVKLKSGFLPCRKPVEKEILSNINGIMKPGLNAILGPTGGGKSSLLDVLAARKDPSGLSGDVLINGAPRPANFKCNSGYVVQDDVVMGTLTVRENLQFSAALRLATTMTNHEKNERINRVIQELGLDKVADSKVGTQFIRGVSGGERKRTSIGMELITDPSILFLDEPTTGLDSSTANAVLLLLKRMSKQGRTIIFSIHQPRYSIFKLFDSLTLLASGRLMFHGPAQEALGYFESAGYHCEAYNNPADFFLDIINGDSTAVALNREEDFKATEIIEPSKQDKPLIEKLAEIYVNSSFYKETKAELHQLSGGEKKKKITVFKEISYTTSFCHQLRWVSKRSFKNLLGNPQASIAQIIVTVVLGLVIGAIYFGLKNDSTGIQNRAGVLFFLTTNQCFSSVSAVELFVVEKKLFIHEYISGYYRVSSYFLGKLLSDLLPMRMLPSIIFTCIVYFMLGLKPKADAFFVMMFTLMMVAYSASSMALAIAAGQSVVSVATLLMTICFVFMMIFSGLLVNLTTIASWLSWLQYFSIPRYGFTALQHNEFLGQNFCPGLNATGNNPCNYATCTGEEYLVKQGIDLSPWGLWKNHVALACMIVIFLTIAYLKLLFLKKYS
# Glyceraldehyde-3-phosphate dehydrogenase (Homo sapiens), sequence (P04406 whole entry, looked up): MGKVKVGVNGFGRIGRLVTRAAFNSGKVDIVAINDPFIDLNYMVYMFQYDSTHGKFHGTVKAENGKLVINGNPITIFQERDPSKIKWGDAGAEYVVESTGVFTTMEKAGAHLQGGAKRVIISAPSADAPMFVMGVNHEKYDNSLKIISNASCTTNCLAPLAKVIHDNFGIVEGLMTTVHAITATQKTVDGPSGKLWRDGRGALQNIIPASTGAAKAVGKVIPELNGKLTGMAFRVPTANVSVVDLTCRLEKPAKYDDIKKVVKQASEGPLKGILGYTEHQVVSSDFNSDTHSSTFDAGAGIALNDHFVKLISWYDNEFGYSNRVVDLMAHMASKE
smiles,measurement,setting,value
O=C(O)C(F)(F)C(F)(F)C(F)(F)C(F)(F)C(F)(F)C(F)(F)C(F)(F)F,outcome,[1],inactive
same,AC50,[2],3.97 µM (active)
same,outcome,[3],inactive
same,outcome,[4],inactive
same,outcome,[5],inactive
same,outcome,[6],inactive
COC(=O)c1ccccc1S(=O)(=O)NC(=O)Nc1nc(C)nc(OC)n1,outcome,[1],inactive
same,outcome,[2],inactive
same,outcome,[3],inactive
same,outcome,[4],inactive
same,outcome,[5],inactive
same,outcome,[6],inactive
CCc1ccc(C(=O)NN(C(=O)c2cc(C)cc(C)c2)C(C)(C)C)cc1,outcome,[1],inactive
same,AC50,[2],2.15 µM (active)
OCCOc1ccccc1,outcome,[3],inactive
same,outcome,[4],inactive
O=C(NC(=O)c1c(F)cccc1F)Nc1ccc(OC(F)(F)C(F)OC(F)(F)F)c(Cl)c1 (configuration not stated),outcome,[2],inactive
same,outcome,[3],inactive
same,outcome,[4],inactive
same,outcome,[5],inactive
same,outcome,[6],inactive
CNC(=O)CSP(=S)(OC)OC,outcome,[1],inactive
same,outcome,[3],inactive
same,outcome,[4],inactive
same,outcome,[5],inactive
CCC(C)(C)C(=O)OC1=C(c2ccc(Cl)cc2Cl)C(=O)OC12CCCCC2,outcome,[1],inactive
same,AC50,[2],34.8 µM (active)
same,outcome,[5],inactive
same,outcome,[6],inactive
Clc1ccccc1-c1nnc(-c2ccccc2Cl)nn1,AC50,[2],6.89 µM (active)
same,AC50,[7],20 µM (active)
same,outcome,[5],inactive
N#Cc1c(Cl)c(Cl)c(Cl)c(C#N)c1Cl,AC50,[2],0.000914 µM (active)
same,outcome,[3],inactive
same,outcome,[4],inactive
same,outcome,[5],inactive
same,outcome,[6],inactive
COc1cc(OC)nc(NC(=O)NS(=O)(=O)c2cc(NC=O)ccc2C(=O)N(C)C)n1,outcome,[1],inactive
same,outcome,[5],inactive
same,outcome,[6],inactive
O=C(Nc1ccccc1)Nc1cnns1,outcome,[2],inactive
same,outcome,[3],inactive
same,outcome,[5],inactive
O=[N+]([O-])c1c(Cl)c(Cl)c(Cl)c(Cl)c1Cl,AC50,[2],3.39 µM (active)
same,AC50,[8],1.9 µM (active)
same,outcome,[4],inactive
same,outcome,[5],inactive
CC(C)OC(=O)Nc1cccc(Cl)c1,AC50,[9],20 µM (active)
same,AC50,[2],36.3 µM (active)
same,outcome,[3],inactive
same,outcome,[4],inactive
same,outcome,[6],inactive
Oc1ccc(Cl)cc1Cc1ccccc1,outcome,[8],inactive
same,outcome,[3],inactive
same,outcome,[5],inactive
same,outcome,[6],inactive
O=C1c2ccccc2C(=O)N1SC(Cl)(Cl)Cl,outcome,[1],inactive
same,outcome,[3],inactive
same,outcome,[4],inactive
same,outcome,[5],inactive
same,outcome,[6],inactive
N#CN,outcome,[1],inactive
same,outcome,[3],inactive
same,outcome,[4],inactive
same,outcome,[5],inactive
same,outcome,[6],inactive
Cc1cc(C)nc(NC(=O)NS(=O)(=O)c2ccccc2C(=O)OC2COC2)n1,outcome,[1],inactive
same,outcome,[3],inactive
same,outcome,[4],inactive
same,outcome,[5],inactive
same,outcome,[6],inactive
[2H]C1([2H])[n+]2ccccc2-c2cccc[n+]2C1([2H])[2H],outcome,[5],inactive
same,outcome,[6],inactive
ClC1C(Cl)C(Cl)C(Cl)C(Cl)C1Cl (configuration not stated),outcome,[1],inactive
same,outcome,[5],inactive
CC(C)(C)C(O)C(Oc1ccc(Cl)cc1)n1cncn1 (configuration not stated),outcome,[1],inactive
same,outcome,[3],inactive
same,outcome,[5],inactive
CC1(C)C(C=C(Cl)Cl)C1C(=O)OC(C#N)c1ccc(F)c(Oc2ccccc2)c1 (configuration not stated),outcome,[9],inactive
same,AC50,[2],6.91 µM (active)
same,outcome,[3],inactive
COP(=S)(OC)Oc1ccc(SC)c(C)c1,outcome,[2],inactive
O=C(O)CCCOc1ccc(Cl)cc1Cl,outcome,[1],inactive
same,outcome,[3],inactive
same,outcome,[4],inactive
same,outcome,[5],inactive
CNC(=O)Oc1cccc(N=CN(C)C)c1,outcome,[1],inactive
same,outcome,[4],inactive
same,outcome,[7],inactive
same,outcome,[6],inactive
CN1CSC(=S)N(C)C1,outcome,[7],inactive
same,outcome,[5],inactive
same,outcome,[6],inactive
CCOc1nc(NC)nc(NC(=O)NS(=O)(=O)c2ccccc2C(=O)OC)n1,outcome,[1],inactive
same,outcome,[2],inactive
same,outcome,[5],inactive
same,outcome,[6],inactive
CC[C@H](C)[C@H]1O[C@]2(C=C[C@@H]1C)C[C@@H]1C[C@@H](C/C=C(\C)[C@@H](O[C@H]3C[C@H](OC)[C@@H](O[C@H]4C[C@H](OC)[C@@H](O)[C@H](C)O4)[C@H](C)O3)[C@@H](C)/C=C/C=C3\CO[C@@H]4[C@H](O)C(C)=C[C@@H](C(=O)O1)[C@]34O)O2 (tested in a mixture with another compound),AC50,[1],1.01 µM (active)
same,outcome,[3],inactive
same,outcome,[4],inactive
same,AC50,[5],3.14 µM (active)
same,outcome,[6],inactive
COC(=O)c1ccccc1CS(=O)(=O)NC(=O)Nc1nc(OC)cc(OC)n1,outcome,[3],inactive
same,outcome,[7],inactive
same,outcome,[5],inactive
same,outcome,[6],inactive
COC(=O)c1ccccc1S(=O)(=O)NC(=O)N(C)c1nc(C)nc(OC)n1,outcome,[6],inactive
